Screening results deposited in PubChem by The Scripps Research Institute Molecular Screening Center.
The list is not random: actives were taken first. Their share in the collection is about 3.5%.
TEAD-YAP block: TEAD-YAP interaction inhibition, primary screen, TEAD-YAP interaction inhibitor project, luminescence, HEK-TIYL cells. TEAD-Gal4/YAP UAS-luciferase luminescence. inhibition, % at 9.12 µM. 640,000 compounds, 1.4% hits; in the data active = inhibition above about 32%;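 note: 0% = median of test compound wells and 100% = reference inhibitor wells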
GPR151 ag: activators of human GPR151, primary screen, cell-based, PathHunter beta-arrestin, luminescence; PathHunter beta-arrestin GPR151 cells; activation, % at 11.2 µM; 650,000 compounds, 1% hits; AID 1508602, 2020; in the data active = activation above about 4.9%;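 note: 0% = median of compound wells and 100% = cells with positive control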
FBW7 act: FBW7 E3 ligase activators, primary screen, biochemical, AlphaScreen, human; F-box/WD repeat-containing protein 7 (Homo sapiens), Q969H0; AlphaScreen FBW7–phospho-cyclin E peptide binding, activator screen; 650,000 compounds, 0.13% hits; normalized activity (activation), % at 26.1 µM; in the data active = normalized activity above about 1.9%;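 note: purified mutant Fbw7 with reduced substrate affinity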
MITF inh: MITF inhibitors, primary screen, biochemical, AlphaScreen, human | AlphaScreen MITF homodimerization, bead proximity signal | 650,000 compounds, 0.91% hits | inhibition, % at 2.6 µM | AID 1259374, 2018; in the data active = inhibition above about 50%;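 note: 0% = vehicle wells with protein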
Target sequence (O75030 whole entry, looked up): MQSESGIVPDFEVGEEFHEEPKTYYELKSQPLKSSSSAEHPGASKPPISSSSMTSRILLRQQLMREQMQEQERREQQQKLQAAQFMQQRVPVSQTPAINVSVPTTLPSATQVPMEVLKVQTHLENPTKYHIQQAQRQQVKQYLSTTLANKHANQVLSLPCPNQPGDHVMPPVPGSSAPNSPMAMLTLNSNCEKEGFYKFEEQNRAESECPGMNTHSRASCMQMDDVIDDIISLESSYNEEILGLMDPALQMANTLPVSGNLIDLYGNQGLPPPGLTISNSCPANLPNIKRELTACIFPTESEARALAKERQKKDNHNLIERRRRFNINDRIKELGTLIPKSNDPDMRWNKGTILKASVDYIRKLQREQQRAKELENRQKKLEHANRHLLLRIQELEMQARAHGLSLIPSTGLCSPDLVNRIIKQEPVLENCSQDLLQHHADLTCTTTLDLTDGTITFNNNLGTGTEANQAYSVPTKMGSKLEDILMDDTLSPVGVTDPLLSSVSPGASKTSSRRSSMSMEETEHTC
GPR151 conf act: GPR151 activators, triplicate retest, confirmation, cell-based, PathHunter beta-arrestin, luminescence. shares compounds with GPR151 ag. activation, % at 11.2 µM. GPR151 PathHunter beta-arrestin cells, 90 min; % of EA-reagent control over plate median. 6,700 tested, under 10 active;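 active = mean percent activation across replicates above the confirmation screen cutoff of 4.91%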
GPR119 counter: GPR119 activators in beta-arrestin cells, counter-screen for GPR151 activator project, cell-based, PathHunter beta-arrestin, luminescence, triplicate. activation, % at 11.2 µM. AID 1508611, 2020. 90 min; 0 = compound-well median, 100 = enzyme-acceptor control. shares compounds with GPR151 ag. 6,700 compounds, 0.3% hits;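 active = mean percent activation in the counterscreen above 29.09%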;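 note: counterscreen on off-target GPR119 to flag nonselective hits from the GPR151 activator screen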
An asterisk follows results filed as active; · = not tested or not shown; ! = not active in a repeat.

SMILES | TEAD-YAP block | GPR151 ag | FBW7 act | MITF inh | GPR151 conf act | GPR119 counter
N#Cc1ccsc1NC(=O)c1ccccc1Cl | 1 | 0 | 0 | 9 | · | ·
CC(=O)NCC1CCCN(c2nc3nonc3nc2N2CCSCC2)C1 (configuration not stated) | -5 | 5.5* | 0 | 0 | 1 | 4
CCN(CC)c1ccc(NC(=O)/C=C\C(=O)O)cc1 | 11 | 16* | 0 | 34 | -1 | -7
O=C(CCCCC(=O)n1nnc2ccccc21)n1nnc2ccccc21 | -7 | 2 | 0 | -8 | · | ·
Cc1ccnc(SCc2cc(=O)c(OC(=O)c3cc(Cl)ccc3[N+](=O)[O-])co2)n1 | -2 | 14* | 0 | 2 | -1 | -7
c1ccc(CNc2cc(-c3ccncc3)nc(-c3ccccn3)n2)cc1 | 7 | 0 | -1 | 3 | · | ·
CC1CCCC(C)N1C(=O)Cn1c(C(F)(F)F)nc2ccccc21 (configuration not stated) | 10 | 12* | 0 | 17 | 1 | 0
Cn1c(=O)[nH]c(=O)c2c1nc(N/N=C/c1ccccc1)n2CCc1ccccc1 | -17 | -1 | 1 | 21 | · | ·
CCOC(=O)c1cnc2ccc(OC)cc2c1Nc1ccccc1C(=O)O | -1 | 5.6* | 0 | -9 | 0 | -4
Oc1ccc(C2CNCCc3c2cc(O)c(O)c3Cl)cc1 (configuration not stated) | -12 | 6.6*! | 1 | -17 | 0 | 1
O=C(Nc1cccc2ccccc12)N1CCN(c2ccc(F)cc2)CC1 | -1 | 11* | 0 | -9 | 0 | -5
CC(=O)Nc1nc(-c2ccc3c(c2)CCO3)cs1 | -57 | -2 | 0 | 5 | · | ·
COc1ccccc1N=Cc1c(O)n(-c2ccccc2C)c(=O)[nH]c1=O | -3 | 6.0* | 0 | 22 | 1 | 9
COc1cc(OC)cc(-c2nnc(SCC(=O)c3cccc([N+](=O)[O-])c3)o2)c1 | -3 | 7.2* | 0 | 11 | -1 | -16
c1ccc2c(c1)nc(NCCCN1CCOCC1)c1nnnn12 | -8 | -2 | 0 | 7 | · | ·
COC(=O)CSc1nnc(C)n1-c1ccc(N(C)C)cc1 | 1 | 5.6* | 0 | -18 | 0 | 4
Cc1cc(C)cc(Oc2c(C(F)(F)F)oc3c(CN4CCCCC4)c(O)ccc3c2=O)c1 | -3 | -2 | 0 | 14 | · | ·
Cc1cc(OCCCN2CCNCC2)ccc1[N+](=O)[O-] | 0 | 3 | 0 | 35 | · | ·
CC1(C)C(=O)Nc2ccccc2N1C(=O)COC(=O)c1ccc([N+](=O)[O-])o1 | 3 | 5.7* | 0 | -3 | -1 | 1
O=S(=O)(c1ccc(Cl)cc1)N(CCCN1CCOCC1)Cc1cccs1 | -16 | 5.8* | 0 | 48 | 0 | 6
CN1CCN(CCCCOc2cccc([N+](=O)[O-])c2)CC1 | 6 | 5.6* | 0 | -2 | 0 | 13
CCOC(=O)C1CCCN(C(=O)Cc2c(F)cccc2Cl)C1 (configuration not stated) | -4 | 0 | 0 | -3 | · | ·
CC1=C(C(=O)N2CCN(C(=O)c3ccco3)CC2)C2(CCC(C)CC2)OC1=O (configuration not stated) | 6 | 2 | 0 | -14 | · | ·
c1cc(-c2nc3ccc(Nc4nccc(-c5cncc(N6CCOCC6)c5)n4)cc3o2)ccn1 | -3 | 2 | 0 | 4 | · | ·
Cc1cccc(NCC(=O)N/N=C/c2ccccc2O)c1 | 1 | 7.2* | 0 | 10 | 2 | 4
COC(=O)C1=CN(CC2CCCO2)C=C(C(=O)OC)C1c1cccc(F)c1 (configuration not stated) | -4 | 5.7* | 0 | 2 | 2 | 15
NS(=O)(=O)c1ccc(CNCC(F)(F)F)cc1 | -5 | -1 | 0 | -12 | · | ·
